Measured values: PubChem BioAssay (NCI)
The panel holds about 83,000 compounds, 20% with a hit somewhere; the sample as a whole holds those more often.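 Single-concentration screen, 48 h exposure, 96-well plates. Endpoint: percent growth. Below 10 = active.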 Calls of active or inactive are those of the source.

Tests used:
Assay in all cases: NCI-60 one-dose screen, 48 h (100 = growth as untreated, 0 = no growth, -100 = all killed)
Settings in all cases: 10 µM unless noted
T-47D breast = system: T-47D breast
BT-549 breast = system: BT-549 breast
MDA-MB-435 melanoma = system: MDA-MB-435 melanoma
SW-620 colon = system: SW-620 colon
MCF7 breast = system: MCF7 breast
HCT-116 colon = system: HCT-116 colon
HCC-2998 colon = system: HCC-2998 colon
KM12 colon = system: KM12 colon

Measured: growth

C/C(=C\CCc1ccoc1)CC/C=C(\C)CCCNc1ccc(F)cc1
inactive: T-47D breast 77.8% | BT-549 breast 97.1% | MDA-MB-435 melanoma 99.2% | SW-620 colon 90.6% | MCF7 breast 92.8% | HCT-116 colon 85.2% | HCC-2998 colon 111% | KM12 colon 96.3%

CC(=O)Nc1ccc(C(=O)COc2ccc(/C=C3\CCc4ccccc4C3=O)cc2)cc1
inactive: T-47D breast 91% | BT-549 breast 97.1% | MDA-MB-435 melanoma 122% | SW-620 colon 113% | MCF7 breast 122% | HCT-116 colon 106% | HCC-2998 colon 118%

C[C@@H]1CN(c2nc3c(cc2F)c(=O)c(C(=O)O)cn3C(C)(C)C)C[C@H](C)N1
inactive: T-47D breast 95.5% | BT-549 breast 107% | MDA-MB-435 melanoma 107% | SW-620 colon 100% | MCF7 breast 113% | HCT-116 colon 92.2% | HCC-2998 colon 98.1% | KM12 colon 98.5%

CSc1nc(-c2ccc(O)cc2O)c2c(=O)[nH]c(Nc3ccc(S(=O)(=O)Nc4nc(C)cc(C)n4)cc3)nc2n1
inactive: T-47D breast 91.5% | BT-549 breast 87.1% | MDA-MB-435 melanoma 196% | SW-620 colon 108% | MCF7 breast 113% | HCT-116 colon 101% | HCC-2998 colon 93.4%

COC(=O)C1(NC(=O)CNC(=O)OCc2ccccc2)CCCC1
inactive: T-47D breast 113% | BT-549 breast 99.1% | MDA-MB-435 melanoma 106% | SW-620 colon 104% | MCF7 breast 93.9% | HCT-116 colon 99.9% | HCC-2998 colon 108% | KM12 colon 108%

COc1cccc(-c2nc(-c3ccc(N)cc3)co2)c1
inactive: T-47D breast 105% | BT-549 breast 110% | MDA-MB-435 melanoma 93.3% | SW-620 colon 113% | MCF7 breast 98.9% | HCT-116 colon 91.5% | HCC-2998 colon 122%

COc1ccc(/C=C2/SC(=Nc3c(C)nn(-c4ccccc4)c3N)NC2=O)cc1
active: MDA-MB-435 melanoma -38.9% | MCF7 breast 8.99%
inactive: T-47D breast 60.9% | BT-549 breast 26.8% | SW-620 colon 18.5% | HCT-116 colon 16.8% | HCC-2998 colon 53.5% | KM12 colon 28.6%

O=C(Oc1cccc2ccccc12)c1ccccc1C(=O)c1ccccc1
inactive: T-47D breast 87.4% | BT-549 breast 99.7% | MDA-MB-435 melanoma 73.5% | SW-620 colon 99.4% | MCF7 breast 109% | HCT-116 colon 82% | HCC-2998 colon 103% | KM12 colon 92.2%

O=C(N/N=C/c1cccc(O)c1)c1ccc(C(F)(F)F)nc1Nc1cccc(C(F)(F)F)c1
active: T-47D breast 5.41% | BT-549 breast 1.67% | SW-620 colon 7.06% | MCF7 breast 3.77% | HCT-116 colon -21.4% | KM12 colon 8.65%
inactive: MDA-MB-435 melanoma 51.2% | HCC-2998 colon 10.2%

O=C(NCCCl)NCCN1c2nc3ccccc3cc2Sc2cc3ccccc3nc21
inactive: T-47D breast 69% | BT-549 breast 40.3% | MDA-MB-435 melanoma 58.5% | SW-620 colon 41.3% | MCF7 breast 18.3% | HCT-116 colon 31.3% | HCC-2998 colon 35.1% | KM12 colon 71.9%

CCN(CC)CCCCCCCNc1c2ccc(Cl)cc2nc2ccc(OC)cc12
active: T-47D breast -42.3% | BT-549 breast -20.9% | MDA-MB-435 melanoma -78.9% | SW-620 colon -52.9% | MCF7 breast -32.4% | HCT-116 colon -49.6% | HCC-2998 colon -78.9% | KM12 colon -37.2%

COc1c(O)cc2c(c1CC=C(C)C)OC(=O)c1c(cc(O)c(CC=C(C)C)c1O)O2
inactive: T-47D breast 49.3% | BT-549 breast 78.2% | MDA-MB-435 melanoma 60.3% | SW-620 colon 27.3% | MCF7 breast 10.6% | HCT-116 colon 26.8% | HCC-2998 colon 24.5%
active: KM12 colon 7.76%

CCOC(=O)c1cnc2c(C)cc(C)cc2c1NCCCN(C)C
inactive: T-47D breast 54.5% | BT-549 breast 61.3% | MDA-MB-435 melanoma 32.3% | SW-620 colon 30.3% | MCF7 breast 15.1% | HCT-116 colon 15.4% | HCC-2998 colon 29% | KM12 colon 31.6%

CCNCCCn1c2c(c3ccc(F)cc3c1=O)C(=O)c1cc(OC)cnc1-2
active: T-47D breast -10.8% | BT-549 breast -22.7% | MDA-MB-435 melanoma 1.77% | SW-620 colon -16.1% | MCF7 breast -4.74% | HCT-116 colon -62.1% | HCC-2998 colon -56.1% | KM12 colon 1.84%

CCn1cnc(C[C@H](NC(=O)[C@H](CCCCNC(=O)Nc2cc(C(F)(F)F)cc(C(F)(F)F)c2)NC(=O)Nc2cc(C(F)(F)F)cc(C(F)(F)F)c2)C(=O)OC)c1
active: T-47D breast -62.8% [100 µM] | BT-549 breast -35.3% [100 µM] | MDA-MB-435 melanoma -65.4% [100 µM] | SW-620 colon -40.9% [100 µM] | MCF7 breast -47% [100 µM] | HCT-116 colon -100% [100 µM] | HCC-2998 colon -20.8% [100 µM] | KM12 colon -43% [100 µM]
